High-throughput results: PubChem, National Center for Advancing Translational Sciences (NCATS)
Hits are enriched below; roughly 7.9% of the tested compounds scored in any of these assays.
FMDV inh: High Throughput Screening for Foot and Mouth Disease Virus Antivirals | FMDV antiviral cell-based qHTS | Potency, µM (highest dose often 57.9 µM), for inactives: top-dose activity change, negative = inhibition, usual class: inhibitors | 410,000 compounds, 1.2% hits | AID 1159524, 2015; calls by dose curve; tested in HEK293T cells; also: read-out not given here; potency is read from the fitted curve at half-maximal effect; nearly all actives have a fitted effect of over 45% in size
HCV inh: qHTS Assay for Inhibitors of Hepatitis C Virus (HCV) | Huh7.5.1 HCVcc-Cre infection, luciferase reporter, 44 h | Potency, µM (series often up to 41.8 µM), inactives show at the highest dose activity change, negative = inhibition, most hits filed as inhibitors | 340,000 compounds, 3.4% hits | AID 651820, 2012; active = well fitted inhibition curve with a large enough effect; inconclusive = small, poorly fitted or top-dose-only effect, or another doubt; inactive = no such curve, though single readings can be large or run the other way; also: potency is read from the fitted curve at half-maximal effect
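1,000 cells/well; 4 h culture; + compound; + HCVcc-Cre (~0.5 moi); 44 h; luciferase substrate, RT 15 min; read 15 sec.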
LASV entry inh: qHTS for Inhibitors of binding or entry into cells for Lassa Virus | Lassa virus pseudotype entry inhibition, cell reporter | Potency, µM (top dose mostly 37.9 µM), for inactives: at the highest dose activity change, negative = inhibition, actives largely listed as inhibitors | 300,000 compounds, 1.2% hits | AID 540256, 2011; calls by dose curve; tested in HEK293 cells; also: potency is read from the fitted curve at half-maximal effect; nearly all actives have a fitted effect of over 50% in size
HCMV inh: qHTS Assay for inhibitors of the human cytomegalovirus (HCMV). HFF cells, HCMV-luciferase reporter, 72 h; active compounds read low. activity change, negative = inhibition, % at 57.5 µM. 410,000 compounds, 4.5% hits; in the data active = activity change below about -60%; inconclusive = no clear call, values can overlap the other calls; inactive = above about -39%
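Steps: HFFs plated, 16 h 37C; compounds added; HCMV-luciferase added to MOI 1 PFU/cell; 72 h 37C; OneGlo reagent, 5 min room temperature; luminescence read, normalized to controls.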
Marburg entry inh: qHTS for inhibitors of binding or entry into cells for Marburg Virus; Marburg virus pseudotyped entry inhibition, cell reporter; Potency, µM (doses to about 37.8 µM), without a hit: at the highest dose activity change, negative = inhibition, usual class: inhibitors; 300,000 compounds, 1.8% hits; AID 540276, 2011; calls by dose curve; tested in HEK293 cells; also: potency is read from the fitted curve at half-maximal effect
* hit, by the source's call; ? = inconclusive; · = not tested or not shown; ! = not active in a repeat; [ ] = another dose, or the depositor's remark. % is scaled to controls: 0 for no effect and ±100 for the full control effect.

SMILES	FMDV inh	HCV inh	LASV entry inh	HCMV inh	Marburg entry inh
CCOC(=O)c1[nH]c(C)c(C(=O)Nc2cc(Cl)ccc2C)c1C	7%	1.3µM*	?	-23	?
Cc1ccc(S(=O)(=O)N2[C@@H](c3ccccc3F)C(C(=O)O)=CC[C@H]2c2cccs2)cc1	21%	19%	·	-19	·
CC(=O)Nc1ccc(Nc2nc(-c3cc4ccccc4oc3=O)cs2)cc1	-30%	?	-14%	1	-32%
O=C(Nc1ccc(F)cc1F)c1ccc2c(c1)CCN2S(=O)(=O)c1ccc(Cl)cc1	-18%	·	?	-27	-11%[46.1 µM]
Cc1ccc(C)c(N2CCN(C(=O)c3cc4ccccc4oc3=O)CC2)c1	0%	-20%	·	-62*	·
Cc1ccc(S(=O)(=O)c2[nH]c(-c3ccccc3)nc2SCC(N)=O)cc1	32%	·	7%[46.1 µM]	-7	-5%[46.1 µM]
CCOC(=O)CC1C(=O)NCCN1S(=O)(=O)c1ccc(NC(C)=O)cc1 (stereo not drawn)	-1%	8%	7%[46.1 µM]	51	-26%[46.1 µM]
COc1ccc(CN2CCN(C(=O)CCC(=O)Nc3nnc(C(F)(F)F)s3)CC2)cc1F	-27%	-15%	·	-34	·
CN(C(=O)OC(C)(C)C)c1ccc(-c2nc3ccccc3s2)cc1	100µM*	·	·	-95*	·
Cc1ccc(CNC(=O)CCS(=O)(=O)c2ccc3c(c2)NC(=O)C(C)S3)cc1 (stereo not drawn)	?	-9%	·	-28	·
Clc1nc(-c2ccccn2)nc2scc(-c3ccccc3)c12	?	?	?	-66*	?
COc1ccc(CCN(C)C(=O)c2cc(S(=O)(=O)N3CCCCCC3)ccc2OC)cc1OC	-14%	?	-14%	-10	?
COC(=O)/C=c1/s/c(=C(\C#N)C(=O)NCc2ccco2)n(-c2ccccc2)c1=O	-19%	2%	0%	-9	-4%
C=CCN=C1NC(c2cccc(C(F)(F)F)c2)C(C(=O)OC)=C(C)N1Cc1ccccc1 (stereo not drawn)	·	·	?	·	-25%[14.2 µM]
COc1cc(C(=O)Nc2ccc(Cl)c(C(F)(F)F)c2)cc(OC)c1OC	?	14µM*	-5%	-7	-31%
COc1cc2ccccc2cc1C(=O)Nc1ccccc1Cl	-8%	?	·	66	·
CCN(CC)CCNC(=O)C(=O)NCC(c1cccnc1)N1CCN(c2ccc(F)cc2)CC1 (stereo not drawn)	-15%	·	16%[46.1 µM]	8	·
COc1ccc(-[n+]2c(-c3ccccc3)cc(-c3ccc(C)cc3)cc2-c2ccccc2)cc1	?	?	?	-94*	?
CCC(C)(C)n1nnnc1C(c1cccs1)N1CC=C(c2ccc(F)cc2)CC1 (stereo not drawn)	·	?	?	-63*	15µM*
CCc1ccccc1-n1c2c(cc(-c3nc(-c4ccc(Cl)cc4)cs3)c1=O)C(=O)CC(C)(C)C2	4%	·	13%[46.1 µM]	-6	-15%[46.1 µM]
COc1ccc(Nc2nccc3c2cc(-c2ccc(C(=O)N(C)C)cc2)n3C)c(OC)c1	·	·	·	-15	·
CCCC(=O)NC(c1ccc(Cl)cc1Cl)c1ccc2cccnc2c1O (stereo not drawn)	-12%	?	?	-105*	2.2µM*
Cc1c(C(=O)NCc2cccc(Cl)c2)sc(=O)n1Cc1ccc(C(=O)N(C)C)cc1	?	·	·	-9	·
CC(C)c1ccc(NC(=O)Cn2cc(S(=O)(=O)Cc3ccccc3Cl)c3ccccc32)cc1	-17%	·	?	0	·
O[C@@H](c1cc(C(F)(F)F)nc2c(C(F)(F)F)cccc12)[C@H]1CCCCN1	-25%	8.9µM*	·	24	·
SMILES	FMDV inh	HCV inh	LASV entry inh	HCMV inh	Marburg entry inh
O=C(NCc1cccc(F)c1)[C@@H]1[C@@H](CO)[C@@H]2Cn3c(cccc3=O)[C@H]1N2C(=O)c1cnccn1	·	·	·	-9	·
Cc1ccccc1NC(=O)Cc1nc(COC(=O)c2cc([N+](=O)[O-])ccc2NCCO)cs1	?	8.9µM*	3%	-4	?
CCOC(=O)[C@]12Cc3ccc(C)cc3[C@H]1N(C1CCCCC1)C(=O)c1ccccc12	6.3µM*	·	·	-101*	·
CCOC(=O)c1c(C)oc2ncnc(N3CCN(c4cccc(Cl)c4)CC3)c12	28µM*	·	-3%[46.1 µM]	-26	0%[46.1 µM]
CN(C)CCNC(=O)c1cc2c(s1)-c1ccc(Cl)cc1SC2	?	11µM*	·	-100*	·
CC(=O)c1ccc(NC(=O)c2ccc(-c3nc(CSc4ccc(C)cc4)c(C)o3)cc2)cc1	0%	·	-7%[46.1 µM]	-38	·
Cc1cc(S(=O)(=O)N2CCOCC2)ccc1OCC(=O)NCc1ccccn1	6%	19%	12%	-14	24%[46.1 µM]
Cc1cc2ccccn2c1C(=O)c1ccc(F)cc1	-3%	?	?	-11	?
CC1=[N+](C)c2c(ccc3cccnc23)C1(C)C	?	?	5.6µM*	-108*	?
